Most compounds without a hit are left out; they make up all but 1.6% or so of the library.
Platelet DG rel – platelet dense granule release activity; AID 1663; inhibition, %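 (compounds screened at 7.5 µM in platelet-rich plasma)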; human platelet-rich plasma, SFLLRN dense granule ATP release, luminescence; actives 0.22% (n = 300,000);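 active = mean replicate score, as percent of positive control, at or above 50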
C8 TRAIL sens – sensitizes caspase-8 expressing cells to TRAIL; NB7+C8 cells + TRAIL, ATPlite viability luminescence; inhibition (viability loss, TRAIL sensitization), % at 10 µM; actives 1% (n = 360,000);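 active = compounds causing at least 50% loss of cell viability in the single-dose screen, relative to plate controls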
STAT3 blocker – inhibitors of IL-6 induced STAT3 signaling; inhibition, % at 5.5 µM; actives 0.89% (n = 190,000); U3A cells, IL-6 STAT3-luciferase reporter, luminescence; host cell line lacks STAT1;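 active = inhibition above the mean inhibition across all screened compounds plus 3 SD, cut at about 44% in these data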;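 note: 0% = DMSO only wells and 100% = 100 µM nifuroxazide control wells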
PPC-1+TRAIL kill – PPC-1 cancer cell killing with TRAIL present | PPC-1 cells + TRAIL, ATPLite viability luminescence | cell killing (% activity), % at 4 µM or 5 µM | actives 0.41% (n = 220,000) | AID 1443;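 active = cell killing above 50% in the first pass at 4 µM, then a duplicate retest at 5 µM averaging 50% or more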;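 note: plate controls were cells with TRAIL plus DMSO for no effect and medium-only wells lacking cells for full effect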
STAT1 inh – inhibitors of IFN-gamma induced STAT1 signaling; NIH 3T3 STAT1-luciferase reporter, luminescence; inhibition, % at 5.5 µM; actives 0.35% (n = 200,000);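 active = inhibition above a set limit, the mean inhibition across all tested compounds plus 3 SD, cut at about 34% in these data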;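 note: 0% = IFN-gamma with DMSO and 100% = IFN-gamma with 300 µM nifuroxazide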
* hit, by the source's call; ? = inconclusive; / = no result given.

SMILES	Platelet DG rel	C8 TRAIL sens	STAT3 blocker	PPC-1+TRAIL kill	STAT1 inh
CCOc1ccc(OCc2ccc(C(=O)Nc3cccnc3)o2)cc1	8.0	-7.0	1.9	14.9	-26.1
NC(CCc1ccccc1)c1csc(NC(=O)NCC2CCCCC2)n1 (centres undefined)	/	41.4	/	/	/
CS(=O)(=O)c1sc(C#N)c2c1C(=O)CC(c1ccccc1)C2 (centres undefined)	-0.1	73.5*	/	4.1	/
O=C(OCc1ccccc1)c1ccc(NCc2cc(O)ccc2O)cc1	/	89.8*	/	/	/
CC(C)NC(=O)c1cc(C2CCCCN2S(=O)(=O)c2cccc3cccnc23)on1 (centres undefined)	/	-9.3	/	/	/
O=C(O)c1cc(N2CCOCC2)nc2ccccc12	4.3	5.7	/	/	/
O=C(Nc1ccncc1)Nc1ccc(Cl)cc1	0.9	11.9	/	/	/
Cc1noc(C)c1C(=O)Nc1nc2ccc(S(C)(=O)=O)cc2s1	22.6	54.2*	/	/	/
Cc1cccc(OCc2nnc(SCC(=O)N(C)C3CCCCC3)o2)c1	/	-12.1	/	/	/
COc1ccc(C(=O)O/N=C(\N)c2ccccc2Cl)cc1OC	-5.9	78.3*	/	/	/
COc1ccc(CCNC(=O)C2CCN(Cc3nc(-c4cccc(Cl)c4)oc3C)CC2)cc1OC	8.3	54.4*	7.1	18.5	1.5
Cc1nc2c(-c3ccc(Cl)cc3)cnn2c(N)c1-c1ccc(F)cc1	5.9	33.2	/	/	/
CCOC(=O)C1=C(C)NC(=O)NC1	60.1*	-0.9	12.1	-3.3	0.7
Cc1ccc(S(=O)(=O)N(C)c2ccc(C(=O)NCC(c3ccccc3)N3CCCC3)cc2)cc1 (centres undefined)	/	-12.0	/	/	/
c1ccc2c(NCCc3c[nH]c4ccccc34)c3ccccc3nc2c1	-6.9	75.3*	/	/	/
O=C(Oc1ccc(Cl)cc1)c1ccc(COC(=O)c2cnccn2)cc1	62.7*	10.9	7.5	9.8	-25.2
CCc1nc2ccc(C(=O)NCCCn3ccnc3)cn2c1N(C)Cc1cc2ccccc2s1	/	12.2	/	/	/
O=C(Nc1ccc2nc(-c3ccco3)[nH]c2c1)c1cccs1	14.3	55.4*	23.1	26.4	4.2
Cc1ccc(-n2nnnc2-c2nc3ccccc3s2)cc1	-1.7	2.5	-4.7	14.0	-4.8
CN(C)Cc1csc(Nc2ccc(C(=O)c3ccccc3)cc2)n1	/	4.5	/	/	/
CCOc1ccc(OCC(=O)Nc2cccc(S(=O)(=O)NC3=NCCC3)c2)cc1	/	62.8*	/	/	/
O=C1CC(c2nc3ccccc3[nH]2)CN1c1ccccc1F (centres undefined)	4.5	-4.5	6.6	8.8	3.6
CCOC(=O)/C=C(\C)Sc1cc(O)c2ccccc2c1O	/	72.5*	/	34.8	/
Cc1ccc(NC(=O)c2nc(S(=O)(=O)Cc3ccccc3)ncc2Cl)cc1	22.8	65.0*	/	/	/
COc1ccccc1NC(=O)Nc1ccc2c(c1)nnn2C	4.4	54.2*	-2.6	39.8	-5.9
SMILES	Platelet DG rel	C8 TRAIL sens	STAT3 blocker	PPC-1+TRAIL kill	STAT1 inh
COc1ccc(-c2noc(CCC(=O)NC3CCCCC3)n2)cc1OC	5.1	0.8	-7.7	12.7	3.0
CCC(CC)C(=O)N1c2ccc(F)cc2CCC1C (centres undefined)	-6.6	-4.4	5.6	2.4	-5.3
Cc1ccccc1CS(=O)(=O)c1ncc(Cl)c(C(=O)Nc2ccc(F)cc2)n1	14.4	91.7*	/	/	/
CCOc1ccc(-n2c(SCC(=O)N3CCc4ccccc43)nnc2-c2c[nH]c3ccccc23)cc1	-1.2	4.7	3.4	6.2	2.5
O=C(Nc1cc(Cl)ccc1Cl)c1ccco1	1.7	3.0	/	/	/
Cc1ccc(S(=O)(=O)N2CCCCC2)cc1NC(=O)c1ccncc1	/	-11.1	/	/	/
Cc1ccc(-c2cc(=O)c3ccccc3[nH]2)cc1	-5.6	35.0	4.8	22.5	-1.9
CSc1nc2c(c(-c3ccc(O)cc3)c1C#N)CCC2	63.4*	-10.0	-7.7	7.5	4.5
CC1N(O)C(c2ccc(Cl)cc2Cl)N(O)C1(C)C (centres undefined)	68.0*	-11.8	8.6	/	-4.7
COc1ccc(-n2nc(C(=O)NCC(=O)N3CCN(c4ccccc4)CC3)c3ccccc3c2=O)c(OC)c1	2.5	61.5*	/	/	/
O=C(N/N=C/c1ccccc1)c1ccc2c(c1)OCO2	18.6	56.2*	/	/	/
Cc1cc(O)c(C(=O)/C=C/c2ccc(Cl)cc2)c(=O)o1	-6.9	69.5*	/	/	/
Cc1cc(-c2ccc(F)cc2)n2ncc(-c3ccccc3)c2n1	/	64.3*	/	/	/
CN(Cc1cn(C)nc1-c1cccc(Cl)c1)Cc1nccn1C	-1.7	-9.2	/	14.8	/
CC1=CC(=O)C(C(C)C)=C/C1=N/OS(=O)(=O)c1ccccc1	9.9	68.9*	/	-1.0	/
O=C(Nc1cccc2cccnc12)c1csc([C@@H]2O[C@H](CO)[C@H](O)[C@H](O)[C@H]2O)n1	/	-10.2	/	/	/
CC(C)(C)C(=O)Nc1nnc([C@H]2C[C@H](O)[C@@H](CO)O2)s1	/	-9.9	/	/	/
COC(=O)[C@]12CCCCC=C1N(Cc1ccccc1)C(=O)[C@H](CC(=O)N1CCC(c3ccccc3)CC1)C2	/	31.2	/	/	/
Nc1ccc(S(=O)(=O)c2ccc(N3CCOCC3)c(N)c2)cc1	/	-0.9	/	/	/
N#Cc1cccnc1N1CCN(C(=O)c2cccc3c2C(=O)c2ccc(-c4ccc(Cl)c(C(F)(F)F)c4)cc2S3(=O)=O)CC1	/	7.6	/	/	/
CC1CC(C)CN(C(CCc2ccccc2)C(=O)NC2CCCCC2)C1 (centres undefined)	/	-5.0	/	/	/
O=C(Cc1csc(NC(=O)c2ccccc2)n1)NO	-1.9	11.2	24.2	11.3	22.0
CC(=O)Nc1ccc(NC(=O)CSc2nnc(NC(=O)Cc3ccc(F)cc3)s2)cc1	1.4	2.1	/	/	/
CCCOc1ccc(/C=N/Nc2ccccc2[N+](=O)[O-])c(O)c1	33.7	41.8	12.5	17.7	-12.6
O=C(NCc1ccco1)c1cccs1	9.4	-3.1	-11.9	11.4	2.3
SMILES	Platelet DG rel	C8 TRAIL sens	STAT3 blocker	PPC-1+TRAIL kill	STAT1 inh
Cn1c(=NC(=O)CCl)sc2ccccc21	5.9	94.0*	20.9	12.0	8.4
O=C1/C(=C/Nc2ccc3c(c2)OCO3)CCc2ccccc21	?	85.8*	93.2*	27.1	58.5*
Cn1cc(S(=O)(=O)N2CCCC2)cc1C(=O)N1CCN(c2cccc(Cl)c2)CC1	59.5*	10.2	/	/	/
CC1=C(/C=C/C(C)=C/C=C/C(C)=C/C(=O)Nc2ccc(O)cc2)C(C)(C)CCC1	/	79.9*	/	/	/
Cn1c(/C=C/c2ccc([N+](=O)[O-])o2)nc2ccccc2c1=O	3.9	51.2*	11.8	6.9	-122.5
CCC(C)Sc1ccc(-c2nc3ccc(C)cn3c2NCc2ccccc2)cc1OC (centres undefined)	9.8	21.8	/	/	/
O=C(NNc1ccnc2cc(Cl)ccc12)C1CCCCC1	-0.5	48.0	76.5*	13.7	35.9*
CC1(C(=O)NS(=O)(=O)c2ccc(Cl)cc2)CCN1C(=O)C/C=C/c1ccccc1 (centres undefined)	/	-11.3	/	/	/
COc1ccccc1-c1cc(C(F)(F)F)nc(S(=O)(=O)CCCC(=O)Nc2cc(C)on2)n1	/	22.1	4.9	-26.8	35.0*
CC(C)Oc1ccc(S(=O)(=O)N2CCOCC2)cc1NC(=O)C1=NN(c2ccccc2)C(=O)CC1	/	-14.8	/	/	/

Bioassay records from PubChem BioAssay.
